Screening results deposited in PubChem BioAssay by National Center for Advancing Translational Sciences (NCATS).
HPGD block: blocks human HPGD enzyme activity; P15428; purified HPGD, NADH fluorescence kinetic, PGE2 substrate; Potency, µM, without a hit: top-dose activity change, negative = inhibition, usual class: inhibitors; actives 4.3% (n = 150,000); AID 894; note: potency is the fitted concentration of half-maximal effect
Target sequence (P15428 whole entry, looked up): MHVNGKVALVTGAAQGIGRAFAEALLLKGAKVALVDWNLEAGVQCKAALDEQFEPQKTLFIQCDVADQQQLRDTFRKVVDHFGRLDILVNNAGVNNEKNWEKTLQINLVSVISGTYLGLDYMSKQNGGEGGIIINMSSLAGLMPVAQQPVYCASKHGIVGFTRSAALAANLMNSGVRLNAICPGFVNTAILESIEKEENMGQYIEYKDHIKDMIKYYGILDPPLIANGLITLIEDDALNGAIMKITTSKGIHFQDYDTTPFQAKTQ
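NADH formation kinetics: reaction with 30 uM PGE2 and 1 mM NAD+ (final), 20 nM enzyme, Tris-HCl pH 8 with Tween 20, after 15 min compound preincubation at room temperature. Fluorescence change, last versus first of five reads.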
Lamin A splicing: modulators of lamin A splicing; HeLa LMNA splicing GFP/RFP minigene ratio, 48 h; AID 1487; actives 0.01% (n = 200,000); Potency, µM (titrated, usually from 46.1 µM), for inactives: at the top dose ratio change, negative = inhibition, actives largely listed as inhibitors; active = well fitted inhibition curve with a large enough effect in the signal ratio, with a control signal flat, not every such curve was filed as active; inconclusive = small, poorly fitted or top-dose-only effect, or effect the other way, or a change in a side signal; the % refers to the signal ratio; note: potency is the fitted concentration of half-maximal effect
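S3 HeLa stable clones carrying a lamin A-EGFP splicing minigene plus DsRed2 were seeded at 600 cells/well in Opti-MEM with 2% FBS, pin-dosed and incubated 48 h at 37°C. Acumen cytometry (488 nm) gave the GFP/RFP total-intensity ratio.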
PNC assembly inh: perinucleolar compartment assembly inhibition. PC3M PTB-GFP, PNC prevalence imaging, 16 h; hits give low values. activity change (PNC), negative = inhibition, % at 10 µM. AID 2417. actives 3.1% (n = 140,000);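 active = readout at or below -70, meaning at least 70% loss of cells showing the perinucleolar compartment, a nuclear body marking cancer cells; inconclusive = readout between -30 and a set limit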;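 note: plate controls were DMSO wells for no effect and camptothecin positive control wells for full effect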
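PC3M cells stably expressing PTB-GFP, 750–1000 cells/well, treated 16 h at 37 °C with compound (23 nl of library stock), in duplicate. After paraformaldehyde fixation and Hoechst stain, imaged at 20x; PNC prevalence scored by image analysis.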
ALOX12 inhib: inhibitors of human 12-lipoxygenase (ALOX12); P18054; purified 12-hLO, xylenol orange hydroperoxide absorbance; Potency, µM (series often up to 57.1 µM), inactives show at the top dose activity change, negative = inhibition, usual class: inhibitors; actives 0.12% (n = 150,000); AID 1452; active = well fitted inhibition curve with a large enough effect; inconclusive = small, poorly fitted or top-dose-only effect; note: potency is the fitted concentration of half-maximal effect; nearly all actives have a fitted effect of over 55% in size
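Purified human 12hLO (150 nM), preincubated 15 min with compound, then 40 uM arachidonic acid for 30 min, room temperature, Hepes pH 7.0 with 0.01% Triton X-100. Hydroperoxide detected by ferrous iron/xylenol orange; 573/405 nm absorbance ratio gives reaction progress.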
ALDH1A1 inh: ALDH1A1 (human) enzyme inhibition | Potency, µM (series often up to 75.3 µM), without a hit: top-dose activity, negative = inhibition, usual class: inhibitors | actives 7.3% (n = 220,000) | Purified ALDH1A1, NADH fluorescence, propionaldehyde substrate | AID 1030 | P00352;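 note: potency is the fitted concentration of half-maximal effect; plate controls were no enzyme wells and a reference inhibitor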
Target sequence (P00352 whole entry, looked up): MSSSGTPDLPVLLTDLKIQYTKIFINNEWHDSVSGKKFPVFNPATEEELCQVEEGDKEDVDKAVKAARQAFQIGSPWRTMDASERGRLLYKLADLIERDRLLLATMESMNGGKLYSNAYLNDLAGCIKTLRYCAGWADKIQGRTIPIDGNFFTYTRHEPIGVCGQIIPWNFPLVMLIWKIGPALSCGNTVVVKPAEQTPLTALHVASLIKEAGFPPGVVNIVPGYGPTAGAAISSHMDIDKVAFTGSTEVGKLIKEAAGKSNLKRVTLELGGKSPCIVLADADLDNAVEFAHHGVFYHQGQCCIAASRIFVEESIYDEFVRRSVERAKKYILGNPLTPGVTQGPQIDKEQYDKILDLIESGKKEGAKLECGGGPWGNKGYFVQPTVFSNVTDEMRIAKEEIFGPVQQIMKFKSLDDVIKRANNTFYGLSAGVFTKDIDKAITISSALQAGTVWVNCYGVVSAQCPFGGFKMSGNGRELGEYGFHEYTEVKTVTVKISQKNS
* hit, by the source's call; ? = inconclusive; . = not tested or not shown; [ ] = remark or other dose. A selection: hits, their analogues and other compounds. The true share with any hit is near 10%. Unless noted, calls come from the whole dose curve; as a rule, active = well fitted inhibition curve with a large enough effect (not every such curve was filed as active); inconclusive = small, poorly fitted or top-dose-only effect, or another doubt; inactive = no such curve, though single readings can be large or run the other way. Unless noted, % is set by controls: 0 for no effect and ±100 for the full control effect.

SMILES | HPGD block | Lamin A splicing | PNC assembly inh | ALOX12 inhib | ALDH1A1 inh
NC(=O)CSc1nnc2n(-c3ccccc3)c(=O)c3c4c(sc3n12)CCCCC4 | -1% | 0% | -81* | -5% | ?
COc1ccc(-n2c(SCC3CNC(=O)O3)nnc2-c2ccc(Cl)cc2)cc1 (centres undefined) | -4% | 1% | -20 | -2% | 8.9µM*
Cc1ccc(C(=O)Oc2ccc(C(=O)COC(=O)c3cnccn3)cc2)cc1 | -14% | 4% | 72 | 6% | 3%
Cc1cccc(C(=O)NC(=S)Nc2ccc(Cc3ccncc3)cc2)c1 | ? | ? | 49 | ? | 20µM*
Cc1cn(C2OC(COC(=O)c3ccccc3)C(O)C2O)c(=O)[nH]c1=O (centres undefined) | -8% | -7% | -89* | 0% | 3%
COc1ccccc1NCC(=O)N/N=C(\C)c1ccc(Br)s1 | -6% | -16% | 11 | -2% | -14%
CC(=O)Nc1cc(C(=O)NCc2ccccc2)ccc1Sc1ccc(C)cc1 | . | -8%[46 µM] | . | . | .
Cc1ccc(O)c(-c2cc(C(=O)Nc3ccc(S(=O)(=O)N4CC(C)OC(C)C4)cc3)[nH]n2)c1 (centres undefined) | 13µM* | ? | 9 | -2% | 3%
CCOC(=O)C1=C2NC(=O)c3ccccc3N2C(=O)C1 | . | . | . | . | 25µM*
COc1cccc(NC(=O)CN2CCSc3ccccc32)c1 | . | . | . | . | 19µM*
Cc1cccc(C)c1NC(=O)CSc1nnc(-c2ccco2)c(-c2ccco2)n1 | 28µM* | -2%[0.0737 µM] | 75 | -27% | 7.1µM*
CN(C)/C=C/C(=O)/C=C/c1cn(-c2ncc(C(F)(F)F)cc2Cl)c2ccccc12 | 14µM* | ? | ? | -7% | -5%
Cc1ccc(-c2noc(C3CCCN(S(=O)(=O)c4ccc5ccccc5c4)C3)n2)o1 (centres undefined) | 20µM* | ? | -12 | 2% | 24µM*
COc1ccc(C2=NOC(C(=O)NCc3ccc(F)cc3)C2)cc1OC (centres undefined) | -8% | ? | -96* | -4% | 6%
COc1c(C)cc(S(=O)(=O)Nc2cccc(-c3ccc(N4CCOCC4)nn3)c2)c(C)c1C | . | -4%[46 µM] | . | . | .
O=C(Nc1ccc(-n2cccc2)cc1)C1CC1 | . | 15%[46 µM] | . | . | 2%
CCCOC(=O)/C(=C\c1ccc([N+](=O)[O-])o1)NC(=O)c1ccccc1 | -14% | ? | 142 | -4% | -3%
CCCOC(=O)c1c(NC(=O)CCCn2nc([N+](=O)[O-])cc2C)sc(C(=O)OC)c1C | -6% | -8% | -119* | 0% | ?
CN(C(=O)c1ccc2c(Cl)c3c(nc2c1)CCC3)c1ccccc1 | 4.5µM* | -7% | -13 | 2% | ?
CC(C)c1ccc(NC(=O)CSc2nc(=O)n(Cc3ccccn3)c3c2CCC3)cc1 | . | -2%[46 µM] | . | . | .
Cc1oc2ncn(CC(C)C)c(=O)c2c1C(=O)NCCc1ccc(Cl)cc1 | . | 17%[46 µM] | . | . | .
O=[N+]([O-])c1ccc(-c2ccc(S(=O)(=O)NCCN3CCCC3)cc2)cc1 | . | ? | . | . | -1%
CCOc1cc(C=C2C(=O)c3ccccc3C2=O)ccc1OCC(=O)Nc1ccc(C)cc1 | . | -9% | 28 | 14% | 15µM*
CC(=O)N/C(=C\c1ccccc1)C(=O)OCC(=O)N1CCCCCC1 | . | -15% | ? | 3% | 11µM*
CN(C)c1cccc(C(=O)n2cc(C(=O)c3cc(F)ccc3O)cn2)c1 | -17% | 2% | 17 | -11% | 4.5µM*
SMILES | HPGD block | Lamin A splicing | PNC assembly inh | ALOX12 inhib | ALDH1A1 inh
CC1(CCc2ccccc2)NC(=O)N(Cc2nnc(-c3ccccc3Br)o2)C1=O (centres undefined) | -8% | ? | -22 | 0% | 13%
O=C(CSCc1nc2c(nnn2Cc2ccc(F)cc2)c(=O)[nH]1)Nc1c(Cl)cc(Cl)cc1Cl | . | . | . | . | 2%
CCc1c(O)c2c(c(O)c1C(C)=O)C(=O)c1c(cc(O)c(C(=O)O)c1C(=O)O)C2=O | -12% | . | . | -19%[11.4 µM] | 7%[13.5 µM]
Cc1ccc(CSC2=Nc3ccccc3C3=NC(CC(=O)NC4CCCCC4)C(=O)N23)cc1 (centres undefined) | . | 8%[46 µM] | . | . | .
COc1cccc(C(=O)Nc2c3c(nn2-c2ccc(Cl)cc2)CS(=O)(=O)C3)c1 | . | 8%[46 µM] | . | . | .
COc1ccc(C)cc1NC(=O)C(OC(=O)CNC(=O)c1cc(C)cc(C)c1)c1ccccc1 (centres undefined) | -3% | -2% | ? | 3% | ?
O=C(COc1ccc(Br)cc1)Nc1cccc2cccnc12 | . | 11%[46 µM] | . | . | .
CCOC(=O)CSc1nnc(-c2cccnc2)o1 | -14% | -3% | -13 | -2% | 13%
Cc1ccc(NC(=S)NNC(=O)c2ccc(N3CCOCC3)c([N+](=O)[O-])c2)cc1Cl | -11% | ? | 0 | ? | 7.9µM*
O=C(CCCn1c(=O)c2cccn2c2ccccc21)Nc1cc(C(F)(F)F)ccc1Cl | . | 7%[46 µM] | . | . | .
COc1ccc(/C(O)=C2\C(=O)C(=O)N(c3cc(C)on3)C2c2ccccc2OC)cc1C (centres undefined) | . | 13% | 6 | -1% | -28%
COc1ccc(NC(=O)CCc2nc3ccccc3[nH]2)cc1 | . | . | . | . | 3%
C(#Cc1ccccc1)C[N+]1(CC#Cc2ccccc2)CCCCC1 | . | 23%[46 µM] | . | . | -7%
CN(C)c1ccc(NC(=O)c2cccc(C(=O)Nc3ccc(N(C)C)cc3)n2)cc1 | -17% | ? | 119 | -2% | 8.9µM*
Cc1ccc(C(=O)N2CCC(C)CC2)cc1C | 0.79µM* | -3% | 16 | -4% | 11µM*
COc1cc(/C=N/NC(=O)CSc2cc(C)c(Br)cc2C)ccc1O | -13% | ? | 16 | -8% | 0%
COc1ccc(NC(=O)CSc2nc3ccccc3c(=O)n2CCC(=O)N2CCCCC2)cc1 | -5% | 12% | 72 | -2% | 16µM*
Cc1c(C(=O)N2CCCC(C)C2)sc2ncnc(N3CCCCC3C)c12 (centres undefined) | . | 8%[46 µM] | . | . | 13µM*
Nc1nc(-c2cccc(NS(=O)(=O)c3ccccc3)c2)cs1 | 11µM* | ? | 11 | -15% | 7.9µM*
CCCC(C)NC(=O)c1ccc2[nH]c3c(c2c1)CC(C)CC3 (centres undefined) | . | ? | 23 | -2% | 16µM*
CC(=O)Nc1ccc(N/C=C/C(=O)C(C)(C)C)cc1 | ? | 10% | -5 | -1% | 22µM*
COc1ccc(NC(=O)CN(C)S(=O)(=O)c2ccc3nc(C)sc3c2)cc1 | . | 3%[46 µM] | . | . | .
O=C1CCC(C(=O)N(c2ccccc2)C2(C(=O)NC3CCCCC3)CCCCC2)N1 (centres undefined) | . | 3% | -10 | -6% | 7.1µM*
CC(C)COc1ccc(C(=O)N2CCN(CCc3ccccn3)CC2)cc1 | . | 23%[46 µM] | . | . | .
O=C(c1cc(-c2cccc(O)c2)on1)N1CCOCC1 | -26% | -2% | -85* | -1% | ?
CCCCOc1ccc(C(=O)Nc2cc(-c3cn4cccnc4n3)ccc2OC)cc1 | . | -4%[46 µM] | . | . | .
